# Values of other authors as cited in PubChem BioAssay AID977608.
# Out of some 4,300 compounds screened, about 4,300 (100%) were called active. The limit is not given here; nearly all actives have IC50 up to about 1400 µM. So high a share suggests a set chosen from earlier hits. Some of the results follow. Where a SMILES comes first, the peptide text is derived from it. Square brackets hold non-standard residues; d marks the D form. Residues, ends and D or L forms follow the SMILES beside them. Peptide text beside a SMILES is read from it. * marks the point of attachment. Orn(CH(NH2)2) = NC(N)NCCC[C@H](N)C(=O)O; Abu = CC[C@H](N)C(=O)O; Dap = NC[C@H](N)C(=O)O; Propionyl = CCC(=O)*
# Assay: protein-ligand inhibition affinities from structures – PDB-derived complexes (AID 977608)
molecule,measurement,setting,value
O=C[N+](=O)CCC[P+](O)(O)O,IC50,"literature IC50, protein: E. coli 1-deoxy-D-xylulose 5-phosphate reductoisomerase (DXR), PDB entry 1onp",0.03 µM (active)
same,IC50,"literature IC50, protein: Oxidoreductase, PDB entry 3upy",2.39 µM (active)
NC(=O)C[C@@H]1NC(=O)C2(CCCCC2)NC(=O)C[C@@H](c2ccc(C[P+](O)(O)O)cc2)/C=C/C[C@@H](Cc2cccc3ccccc23)CNC1=O,IC50,"literature IC50, protein: growth factor receptor binding protein SH2 domain, PDB entry 1x0n",0.02 µM (active)
CC(C)C1=CC2=C(C(O)C1=O)[C@@]1(C)CCCC(C)(C)[C@@H]1C(=O)C2 (stereo partly specified),IC50,"literature IC50, protein: Farnesyl pyrophosphate synthase HsFPPS-5, PDB entry 4p0v",1.2 µM (active)
O=C(c1csc(-c2ccsc2)n1)n1ccc2ccccc21,IC50,"literature IC50, protein: 3-OXOACYL-[ACYL-CARRIER-PROTEIN] REDUCTASE FABG, PDB entry 4bo6",0.18 µM (active)
H-SDFEEFSLDDIEQ-OH,IC50,"literature IC50, protein: ?-thrombin, PDB entry 1thr",4.2 µM (active)
CC[C@H](C)[C@H](NC(=O)[C@H](Cc1ccccc1)NC(=O)[C@H](Cc1ccc(O)cc1)NC(=O)[C@H](CCC(=O)O)NC(=O)[C@@H](N)CCCCN)C(=O)O (tested in a mixture with another compound) (H-KEYFI-OH),IC50,"literature IC50, protein: HLA class I histocompatibility antigen, A-2 alpha chain HLA-A*0201, PDB entry 4u6x",0.414 µM (active)
H-ETFEHWWSQLLS-OH,IC50,"literature IC50, protein: E3 ubiquitin-protein ligase Mdm2, PDB entry 3jzs",0.008 µM (active)
same,IC50,"literature IC50, protein: Human Protein Mdm4, PDB entry 3jzq",0.11 µM (active)
H-LTFEHWWAQLTS-OH,IC50,"literature IC50, protein: E3 ubiquitin-protein ligase Mdm2, PDB entry 3jzr",0.036 µM (active)
same,IC50,"literature IC50, protein: Human Protein Mdm4, PDB entry 3jzp",0.25 µM (active)
C#Cc1csc2c1NC(NC1CCCC1)=[N+](CC)C2O (stereo unspecified),IC50,"literature IC50, protein: High affinity cAMP-specific 3',5'-cyclic phosphodiesterase 7A PDE7A, PDB entry 4pm0",0.045 µM (active)
N#Cc1ccc(-c2ccc(OCC(=O)O)cc2CN2CCN(c3ccccn3)CC2)cc1,IC50,"literature IC50, protein: PANTOTHENATE KINASE, PDB entry 4bfy",0.12 µM (active)
CCc1c(N2CCOCC2=O)cccc1S(=O)(=O)N[C@@H](Cc1cc(-c2ccc(Cl)s2)on1)C(=O)N1CCC(OC)CC1,IC50,"literature IC50, protein: COAGULATION FACTOR X LIGHT CHAIN & COAGULATION FACTOR X, PDB entry 4btt",0.00143 µM (active)
COCCOCCc1c(C)c2cc(OC)c(O)c(C)c2oc1=O,IC50,"literature IC50, protein: Serine/threonine-protein kinase/endoribonuclease IRE1-alpha, PDB entry 4pl3",0.29 µM (active)
Cc1cc(O)c(C(C)C)cc1N=O,IC50,"literature IC50, protein: Serine/threonine-protein kinase PLK1, PDB entry 4h71",35.6 µM (active)
Oc1ccc(-c2nc(-c3ccc(F)cc3)c(-c3ccncc3)[nH]2)cc1,IC50,"literature IC50, protein: Bromodomain-containing protein 4 BRD4-1, PDB entry 4o77",2.5 µM (active)
N#Cc1ccc(O)cc1F,IC50,"literature IC50, protein: M-phase inducer phosphatase 2 CDC25B, PDB entry 4wh7",5000 µM (active)
CC(=O)N1CCC[C@H]([C@]2(Cc3cccc(Cl)c3)C(=O)Nc3cc(Cl)ccc32)C1,IC50,"literature IC50, protein: Humanized Xenopus E3 ubiquitin-protein ligase Mdm2, PDB entry 4lwt",3.9 µM (active)
CCOc1c(I)cc(Cl)cc1CNCCCNC(=O)Nc1ccsc1,IC50,"literature IC50, protein: Trypanosoma brucei methionyl-tRNA synthetase, PDB entry 4mw7",10 µM (active)
OCc1cc(-c2cn[nH]c2-c2ccc(F)cc2)ccn1,IC50,"literature IC50, protein: Casein kinase I isoform delta, PDB entry 4kbc",0.0142 µM (active)
COc1ccccc1-n1c(-c2cc(O)ccc2C)c[n+]2c3c(=O)[nH]c(=O)n(C)c3[nH]c12,IC50,"literature IC50, protein: EPH receptor A3, PDB entry 4gk2",0.0016 µM (active)
O=C1CCN(c2cccc([N+](=O)[O-])c2)C(=O)N1,IC50,"literature IC50, protein: Bifunctional protein GlmU, PDB entry 4kpz",1950 µM (active)
CSCC[C@H](NC(=O)[C@@H]1CCCN1C(=O)CNC(=O)[C@H](CO[P+](O)(O)O)NC(=O)[C@H](Cc1ccc(O)cc1)NC(=O)[C@@H](NC(=O)[C@@H](N)CCCNC(N)N)[C@@H](C)O)C(=O)N[C@@H](CC(N)=O)C(=O)N[C@@H](CCCCN)C(=O)N[C@H](C(=O)O)C(C)C,IC50,"literature IC50, protein: HLA class I histocompatibility antigen, PDB entry 3bh9",0.117 µM (active)
CCC(=O)NCCCC[C@H](NC(=O)[C@@H]1CCCN1C(=O)[C@H](CCCNC(N)N)NC(=O)[C@@H](NC(=O)[C@H](CCSC)NC(=O)[C@H](C)NC(=O)[C@@H](NC(=O)[C@@H]1CCCN1C(=O)[C@H](CCCNC(N)N)NC(=O)[C@H](CC(C)C)NC(=O)[C@H](CCCCN)NC(C)=O)C(C)C)C(C)C)C(=O)N[C@H](C(=O)N[C@@H](CCCNC(N)N)C(=O)O)C(C)C (Ac-KL[Orn(CH(NH2)2)]PVAMV[Orn(CH(NH2)2)]PK(Propionyl)V[Orn(CH(NH2)2)]-OH),IC50,"literature IC50, protein: E3 ubiquitin-protein ligase SIAH1, PDB entry 4i7d",0.1 µM (active)
CCC(=O)NC[C@H](NC(=O)[C@@H](NC(=O)[C@@H]1CCCN1C(=O)[C@H](CCCNC(N)N)NC(=O)[C@H](CC(C)C)NC(=O)[C@@H](N)CCCCN)C(C)C)C(=O)N[C@@H](CCSC)C(=O)N[C@H](C(=O)N[C@@H](CCCNC(N)N)C(=O)N1CCC[C@H]1C(=O)N[C@@H](Cc1c[nH]c2ccccc12)C(=O)N[C@H](C(=O)N[C@@H](CCCNC(N)N)C(=O)O)C(C)C)C(C)C (H-KL[Orn(CH(NH2)2)]PV[Dap](Propionyl)MV[Orn(CH(NH2)2)]PWV[Orn(CH(NH2)2)]-OH),IC50,"literature IC50, protein: E3 ubiquitin-protein ligase SIAH1 (T156C mutation), PDB entry 4i7c",0.006 µM (active)
CC[C@H](NC(=O)[C@@H](NC(=O)[C@@H]1CCCN1C(=O)[C@H](CCCNC(N)N)NC(=O)[C@@H](N)CC(C)C)C(C)C)C(=O)N[C@@H](CCSC)C(=O)N[C@H](C(=O)N[C@@H](CCCNC(N)N)C(=O)N1CCC[C@H]1C(=O)N[C@H](C(=O)N[C@H](C(=O)O)C(C)C)[C@@H](C)O)C(C)C (H-L[Orn(CH(NH2)2)]PV[Abu]MV[Orn(CH(NH2)2)]PTV-OH),IC50,"literature IC50, protein: E3 ubiquitin-protein ligase SIAH1, PDB entry 4i7b",2 µM (active)
CC(C)C[C@H](NC(=O)[C@H](CC(C)C)NC(=O)[C@H](CC(C)C)NC(=O)[C@H](CCCCN)NC(=O)[C@H](CCCCN)NC(=O)[C@H](CC(C)C)NC(=O)[C@H](CC(C)C)NC(=O)[C@H](CO)NC(=O)[C@@H]1CCCN1)C(=O)N[C@@H](C)C(=O)N1CCC[C@H]1C(=O)N[C@@H](C)C=O (H-PSLLKKLLLAPA-aldehyde),IC50,"literature IC50, protein: PPARgama, PDB entry 3cs8",1.7 µM (active)
CC(C)C[C@H](NC(=O)[C@@H](O)CC(=O)O)C(=O)NCCCCNC(N)N,IC50,"literature IC50, protein: Streptopain, PDB entry 4d8e",0.098 µM (active)
CCC(CC)[C@H](NC(C)=O)[C@@H]1[C@H](O)[C@@H](C(=O)O)C[C@H]1NC(N)N,IC50,"literature IC50, protein: Neuraminidase, PDB entry 4mwv",0.0004 µM (active)
same,IC50,"literature IC50, protein: Neuraminidase, PDB entry 4mx0",0.185 µM (active)
